This is a sample that favours compounds with a hit; in the whole collection about 7.7% have one here.
FMDV antiviral – foot and mouth disease virus antiviral activity | FMDV antiviral cell-based qHTS | Potency, µM (series often up to 57.9 µM), without a hit: at the top dose activity change, negative = inhibition, actives largely listed as inhibitors | 410,000 compounds, 1.2% hits | AID 1159524; calls by dose curve; tested in HEK293T cells; note: read-out not given here; potency is the fitted concentration of half-maximal effect; nearly all actives have a fitted effect of over 45% in size
Giardia FBPA inh – blocks Giardia fructose-bisphosphate aldolase activity. Potency, µM (highest dose often 59.6 µM), inactives show top-dose activity, negative = inhibition, most hits filed as inhibitors. 290,000 compounds, 0.71% hits. purified Giardia FBPA; note: potency is the fitted concentration of half-maximal effect; nearly all actives have a fitted effect of over 55% in size
Target sequence (A8B2U2 whole entry, looked up): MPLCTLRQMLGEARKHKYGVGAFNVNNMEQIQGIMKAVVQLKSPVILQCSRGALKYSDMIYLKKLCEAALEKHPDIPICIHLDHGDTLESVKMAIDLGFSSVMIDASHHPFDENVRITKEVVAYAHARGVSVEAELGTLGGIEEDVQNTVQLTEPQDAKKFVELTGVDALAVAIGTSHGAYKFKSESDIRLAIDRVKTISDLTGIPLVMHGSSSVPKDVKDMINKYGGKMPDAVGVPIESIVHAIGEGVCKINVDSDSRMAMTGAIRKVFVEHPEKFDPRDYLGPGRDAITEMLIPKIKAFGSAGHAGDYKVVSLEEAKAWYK
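Giardia FBPA (40 nM reagent) was preincubated 10 min at RT with compound (up to 57.5 uM final), then substrate plus GAPDH/TPI/NAD/arsenate coupling system with diaphorase/resazurin was added; resorufin fluorescence (525/598 nm) was read after 20 min.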
Tb PYK inh – inhibitors of Trypanosoma brucei pyruvate kinase. Q57TT1. TbPYK enzyme, Kinase-Glo Plus ATP luminescence, 45 min. Potency, µM (highest dose often 76.8 µM), for the others: at the highest dose activity, negative = inhibition, usual class: inhibitors. 410,000 compounds, 0.12% hits. AID 624173; note: potency is the fitted concentration of half-maximal effect; nearly all actives have a fitted effect of over 50% in size
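ADP (130 uM final) triggers the TbPYK reaction after compound addition; incubation is 45 min at room temperature. Kinase-Glo Plus is then added and luminescence imaged. Normalized data are fitted to concentration-effect curves.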
RE007 growth inh – less growth of the S. pombe RE007 Vpr strain; S. pombe RE007 Vpr strain, BacTiter-Glo ATP luminescence, 24 h; AID 651644; Potency, µM (top dose mostly 92.2 µM), inactives show at the highest dose activity change, negative = less growth, actives largely listed as inhibitors; 360,000 compounds, 0.21% hits; active = well fitted falling curve with a large enough effect; inconclusive = small, poorly fitted or top-dose-only effect; inactive = no such curve, though single readings can be large or run the other way; note: potency is the fitted concentration of half-maximal effect; nearly all actives have a fitted effect of over 50% in size
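Fission yeast RE007 carrying one integrated HIV-1 vpr copy, seeded at OD 0.01 in PMG+AL medium with 23 nL pinned compound. Grown 24 h at 30 degrees; viability read by BacTiter-Glo luminescence after 5 min.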
Sm TGR block – S. mansoni TGR enzyme inhibition | purified TGR, DTNB reduction, TNB absorbance 405 nm | Potency, µM (doses to about 114 µM), for the others: at the highest dose activity change, negative = inhibition, most hits filed as inhibitors | 360,000 compounds, 3% hits | AID 485364; note: potency is the fitted concentration of half-maximal effect; nearly all actives have a fitted effect of over 60% in size
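TGR 20 nM + NADPH 100 uM (dispensed conc.), cpd preinc 15 min RT; start with NADPH (500 uM addition) then DTNB (15 mM addition). Kinetic TNB absorbance, 405 nm filter. Four-parameter Hill fit across titration.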
HCMV inh – blocks human cytomegalovirus replication. HFF cells, HCMV-luciferase reporter, 72 h; hits give low values. 410,000 compounds, 4.5% hits. activity change, negative = inhibition, % at 57.5 µM. AID 1259415; in the data active = activity change below about -60%; inconclusive = no clear call, values can overlap the other calls; inactive = above about -39%
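Human foreskin fibroblasts infected with luciferase-reporter HCMV at MOI 1 PFU/cell, compounds at two doses. Luciferase measured 72 h post infection; normalized to buffer-only basal and Salinomycin (10uM) controls.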
* marks the source's active call; other numbers are inactive results; ? = inconclusive; · = not tested or not shown; + = active, no number; ! = a repeat was not active; [ ] = dose if it differs, or a comment. Unless noted, calls come from the whole dose curve; as a rule, active = well fitted curve in the direction sought with a large enough effect; inconclusive = small, poorly fitted or top-dose-only effect, or another doubt; inactive = no such curve, though single readings can be large; an effect the other way counts as inactive or inconclusive. % is set by controls: 0 for no effect and ±100 for the full control effect.

SMILES	FMDV antiviral	Giardia FBPA inh	Tb PYK inh	RE007 growth inh	Sm TGR block	HCMV inh
O=c1c(S(=O)(=O)c2ccccc2)cn(Cc2cccc(F)c2)c2cc(N3CCOCC3)c(F)cc12	-15%	·	-3%	·	0%	-71*
CC(C)c1ccc(NC(=O)C2CCN(S(=O)(=O)c3cccc4nonc34)CC2)cc1	-16%	·	4%	·	4%	-11
Cc1ccccc1N1CCN(Cc2ccc([N+](=O)[O-])o2)CC1	-13%	?	-8%	-22%	35µM*	-25
NS(=O)(=O)c1ccc(NC(=S)Nc2ccn(Cc3cccc4ccccc34)n2)cc1	?	-4%	4%	-3%	-12%	-79*
O=S(=O)(O)c1cc(O)c2c(O)c(N=Nc3cc(Cl)ccc3O)c(S(=O)(=O)O)cc2c1	13µM*	?	?	?	-31%	·
O=C(/C=C/Nc1ccccc1C(=O)O)c1cccs1	7%	-17%	-1%	15%	-4%	21
COC(=O)C(CC(=O)c1ccc(C)cc1)n1nc(C)cc1C (centres undefined)	9%	-3%	-3%	-12%	13µM*	29
CC(=O)NC1=C(N(C)C2CCS(=O)(=O)C2)C(=O)c2ccccc2C1=O (centres undefined)	13µM*	0.13µM*	-10%	-16%	?	-33
CCC1(C)Cc2c(sc3c2c2ncnn2c2nnc(SCC(=O)NCc4ccco4)n32)CO1 (centres undefined)	-24%	0%	-2%	6%	45µM*	-23
O=C(NC1CCCC1)C(c1ccccc1F)N(C(=O)c1ccco1)C1CCCC1 (centres undefined)	-27%	-2%	-3%	0%	1%	-21
COC(=O)c1ccccc1NC(=S)N(Cc1ccc2c(c1)OCO2)Cc1cc2ccc(OC)cc2[nH]c1=O	-24%	0%	-3%	8%	-15%	-63*
C#CCN(Cc1nc(N2CCOCC2)c2ccc(Cl)cc2n1)Cc1ccco1	-7%	·	·	·	·	·
CN(C)[C@H]1CC[C@@]23CCCN2C(=O)CCC[C@H]3[C@H]1Cc1ccccc1	·	·	·	·	·	4
COc1ccc(-c2ccc3c(n2)CCCN3S(=O)(=O)c2ccc(C#N)cc2)cc1	·	·	·	·	·	-29
Cc1ccc(-c2nnc(SCC(=O)NCc3ccccc3)o2)cc1	10%	·	1%	·	-9%	-1
COc1ccc2cc(CNCc3nonc3C)c(N3CCCC(CO)C3)nc2c1 (centres undefined)	13%	·	·	·	·	·
CCOC(=O)C1(c2ccccc2)CCN(CCC(=O)Nc2ccc(OC)cc2)CC1	-17%	·	-1%	-8%	·	6
CN1CCN(CC(=O)N2N=C(c3cccs3)CC2c2ccco2)CC1 (centres undefined)	-7%	-2%	1%	-1%	3%	0
CC(=O)c1ccc(NC(=O)C(C)OC(=O)c2cccc(-n3cnnn3)c2)cc1 (centres undefined)	?	·	-5%	22%	-8%	-22
CCc1cc2cc(C(=O)Nc3ccc(C)cc3)sc2s1	28%	6%	2%	11%	-2%	-67*
CCOC(=O)C1=C[C@@H](C2CCCCC2)N(S(=O)(=O)c2ccc([N+](=O)[O-])cc2)[C@H]1c1ccccc1	?	·	0%	-7%	·	-77*
CS(=O)(=O)Nc1ccc(-c2cnc3cccnn23)cc1	1%	·	1%	13%	·	-64*
Clc1ccc(-c2nnc(NCc3ccccc3)c3ccccc23)cc1	?	3%	3%	-9%	-8%	-7
CCc1ccc(CNC(=O)CC2C(=O)NCCN2Cc2ccccc2F)nc1 (centres undefined)	19%	-4%	-3%	-5%	?	?
Cc1ccc(O)c(C(CC(=O)NCc2cccnc2)c2ccccc2)c1 (centres undefined)	-20%	4%	-2%	14%	·	-19
SMILES	FMDV antiviral	Giardia FBPA inh	Tb PYK inh	RE007 growth inh	Sm TGR block	HCMV inh
O=C(/C=C/c1ccccc1)NCc1ccco1	13%	1%	1%	-15%	0%	-15
CC(=O)n1cc(N(C(=O)CCl)c2ccccc2)c2ccccc21	14µM*	-7%	-1%	3%	0.5µM*	-98*
C=CC[N+]1(C)CC[C@]23c4c5ccc(O)c4O[C@H]2C(=O)CC[C@@]3(O)[C@H]1C5 (some centres undefined)	-7%	·	-20%	-2%[18.4 µM]	50µM*	35
COc1ccc(OC)c(S(=O)(=O)Nc2cccc3ccccc23)c1	63%	·	-7%	-5%	·	60
CCOC(=S)SCC(=O)Nc1nc(C)c(C)s1	-1%	-12%	-4%	8%	8%	65
Cc1cccc(N(C)C(=O)CCS(=O)(=O)c2cccc3nonc23)c1	-6%	2%	4%	11%	?	-66*
CC1(C)CC(=O)C2=C(C1)NC1=C(C(=O)c3ccccc31)C2c1ccc(Cl)cc1 (centres undefined)	0%	-23%	-16%	-21%	-12%	-100*
Cc1c(Cl)cccc1NC(=O)CN1C(=O)COc2ccc(S(=O)(=O)Nc3ccccc3)cc21	21%	·	-7%	·	4%	?
COc1cccc(C(C)NC(=O)Nc2ccccc2Cl)c1 (centres undefined)	-13%	13%	4%	-8%	·	-64*
Cn1c(=O)c2c(-c3ccccc3)n(CCCN3CCOCC3)cc2n(C)c1=O	-4%	3%	-9%	-1%	-24%	-32
COc1ccc2c(c1)CCc1cnc(-n3ncc(C(=O)NCC(C)(C)CN(C)C)c3C)nc1-2	0%	·	·	·	·	·
O=C(NCCc1ccncc1)[C@@H]1[C@@H](CO)[C@@H]2Cn3c(cccc3=O)[C@H]1N2Cc1ccccc1F	·	·	·	·	·	24
COc1ccc(/C=C2\N=C(C)OC2=O)cc1[N+](=O)[O-]	-10%	1%	-8%	2%	10µM*	23
COc1ccc(Cl)cc1NC(=O)CSc1nccn1-c1ccc(Cl)cc1	?	·	7%	·	-2%	-82*
O=C(CSc1nnc(SCc2ccccc2)s1)N/N=C/c1ccc(C(=O)O)cc1	16%	11%	-6%	6%	10%	-35
C=C(C)c1cccc(C(C)(C)NC(=O)N2CCN(CC(N)=O)CC2)c1	-24%	-1%	-7%	18%	45µM*	-3
CC(C)CCNC(=O)C(c1ccco1)N(Cc1ccccc1)C(=O)c1snc(C(N)=O)c1N (centres undefined)	17%	-1%	5%	-6%	-28%	-20
CCOc1ccc(CCNC(=O)C2CC(=O)N(CCc3ccc(OC)c(OC)c3)C2)cc1OCC (centres undefined)	-16%	·	-2%	3%	-2%	-14
CCN1CCN(c2cc(C)c3cc(NC(=O)c4cc(OC)cc(OC)c4)ccc3n2)CC1	14%	1%	3%	1%	2%	-90*!
